“And” between values parts separate entries of the source, which are not always exact repeats. Equal entries are not always repeated. About 83,000 compounds went through this panel and 20% of them were active in at least one assay; those are over-represented in the sample as a whole.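 Note: values are percent growth. 100 is the growth of untreated cells, values between 100 and 0 indicate rising inhibition; between -100 and 0 indicates cell death.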 The source made the active and inactive calls.
The molecules below were run on OVCAR-5 ovarian (assay: NCI-60 one-dose screen, 48 h (100 = growth as untreated, 0 = no growth, -100 = all killed)). Conditions: 10 µM unless noted.
Description: Growth inhibition of the OVCAR-5 human tumor cell line is measured as a screen for anti-cancer activity. Cells are grown in 96 well plates and exposed to the test compound for 48 hours. Compounds are tested at a single concentration, which is 10^-5 M for most compounds. The reported endpoint is percent growth (GI% or GIPRCNT), where numbers from 0 - 100% represent growth inhibition, and numbers from -100% - 0 represent cell death. For example, a value of 40 represents 60% growth inhibition. A value of 0 means no net growth occurred over the course of the experiment. A value of -40 indicates 40% of cells at the beginning of the experiment died by the end of the experiment. A value of -100 means all cells are dead at the end of the experiment.
NCI-60 Human Tumor Cell Lines Screen was performed using the standard one-dose NCI protocol, which is described in more detail at https://dtp.cancer.gov/discovery_development/nci-60/default.htm.
Compounds with GIPRCNT values below 10 were considered active. Activity score was based on GIPRCNT using the following formula: […]
Score is 0 for GIPRCNT values of 100 or above, 50 for GIPRCNT values of 0, and 100 for GIPRCNT values of -100.
`C1=CC(c2nn3c(-c4ccccc4)nnc3s2)=Cc2ccccc2O1` was tested, and the growth was 87.6% (inactive). In the case of `COc1cc2cc(Oc3ccc(NC(=O)c4cc(C(F)(F)F)cc(C(F)(F)F)c4)cc3)c(C)nc2cc1OCCN1CCOCC1`, the growth is reported as 95.7% (inactive). For `Cn1c2nc3ccccc3c-2cc2ccccc21`, the growth was 48% (inactive). In the case of `CC(C)(C)OC(=O)Nc1ccc(-c2cccc(Oc3ccc4nnc(Cl)n4n3)c2)cc1`, the growth is reported as 100% (inactive). In the case of `COc1cc(OC)cc(-c2cc(-c3c[nH]c4ccccc34)nc(-c3c[nH]c4ccccc34)c2C#N)c1`, the growth is reported as 109% (inactive). For `COc1ccc(NC2=C(Br)C(=O)C(C)=C(C)C2=O)cc1OC`, the growth was 121% (inactive). For `CCCN1C=C/C(=C\C(=O)n2ccc3ccccc32)c2ccccc21`, the growth was 87.8% (inactive). `O=C(/C=C/C=C/c1csc(Br)n1)NO` was tested, and the growth was 98.2% (inactive). For `C/C=C/CC(C)C(O)[C@H](NC(=O)[C@@H]1CCCN1C(=O)[C@](C)(CC)NC(=O)CCCCCCCCC)C(=O)N[C@@](C)(CC)C(=O)N[C@@H](CCC(N)=O)C(=O)N[C@H](CCC(N)=O)C(=O)NC(C)(C)C(=O)NC(C)(C)C(=O)N[C@@H](CCC(N)=O)C(=O)N[C@H](CC(C)C)C(=O)N[C@H](CO)CC(C)C` (stereo not given in full), the growth was 71% (inactive) and -92% (active). In the case of `C/C(=N/N)c1nnn(-c2ccc(Br)cc2)c1C`, the growth is reported as 93.2% (inactive). In the case of `C/C(=C(\c1ccc(O)cc1)c1ccc(OCCN2CCCCCC2)cc1)c1ccc(Cl)cc1`, the growth is reported as -56.3% (active). `O=C(CCCCCCNC(=O)C(O)(O)C(F)(F)F)Nc1ccc(Cl)cc1` was tested, and the growth was 9.85% (active). `C#C[C@]1(O)CC[C@H]2[C@@H]3CC=C4c5sc(NCc6ccccc6)nc5CC[C@]4(C)[C@H]3CC[C@@]21C` was tested, and the growth was 84% (inactive). In the case of `COc1ccc2c(c1)c(-c1nn3cc(-c4ccncc4)nc3s1)cn2C`, the growth is reported as 102% (inactive). With `CN1CC[C@@H]2[C@@]3(C)CC[C@H](O)C(C)(C)[C@@H]3CC[C@@]2(C)[C@]2(C)CC[C@@]3(CO)CCC(C)(C)C[C@@H]3C12` (stereo not given in full) the growth was 91.7% (inactive). `C#CCOc1ccc(/C=N/Nc2nc(-c3ccc(OC)cc3)cs2)cc1` was tested, and the growth was 104% (inactive). For `COc1ccc(C2CC(c3cccc(OCCCCOc4cccc(C5=NOC(c6ccc(OC)cc6)C5)c4)c3)=NO2)cc1` (stereo not given), the growth was 111% (inactive). With `C[C@@H]1OCC2(CCN(c3cnc(C(=O)Nc4cc(F)cc5cccnc45)cn3)CC2)[C@@H]1N` the growth was 80% (inactive). `COc1ccc(C(=O)c2c(N)c(C#N)cn2-c2ccc(Cl)cc2Cl)cc1` was tested, and the growth was 93.9% (inactive). With `COc1ccc(OC)c(CCn2cncc2-c2c[nH]c3ccc(Cl)cc23)c1` the growth was 83.9% (inactive). In the case of `C=C(C)[C@@H]1CC[C@]2(C(=O)O)CC[C@]3(C)[C@H](CC[C@@H]4[C@@]5(C)C/C(=C/c6ccccn6)C(=O)C(C)(C)[C@@H]5CC[C@]43C)[C@@H]12`, the growth is reported as 82.4% (inactive). `O=C(CSc1nnc(-c2ccc(Cl)cc2)n1-c1ccccc1)Nc1cccc(F)c1` was tested, and the growth was 41.9% (inactive). For `CC1=C(C)C(=O)C(Nc2cccc(C(=O)OC(C)(C)C)c2)=C(Cl)C1=O`, the growth was 106% (inactive). In the case of `CCN(CC)CCOc1ccc(C(=C(c2ccccc2)C2CCCC2)c2ccc(OCCN(CC)CC)cc2)cc1`, the growth is reported as 38.5% (inactive). For `Cc1[nH]c(C(=O)Nc2ccc(S(=O)(=O)N3CCCCC3)cc2OCCOCCOCCOCCOCCOCCOCCOCCOCCOc2cc(S(=O)(=O)N3CCCCC3)ccc2NC(=O)c2[nH]c(C)c3c2CCCCC3=O)c2c1C(=O)CCCC2`, the growth was 48.6% (inactive). With `NS(=O)(=O)c1ccc(Nc2nc(N/N=C/C=C/c3ccccc3)nc(Nc3ccccc3)n2)cc1` the growth was 99.2% (inactive). `N#Cc1c(-c2cccs2)cc(-c2cnccn2)nc1SCC(=O)N/N=C/c1ccncc1` was tested, and the growth was 114% (inactive). In the case of `O=C(CSc1nnc(-c2ccc(Cl)cc2)n1-c1ccccc1)Nc1ccc(Cl)cc1`, the growth is reported as 37.3% (inactive). In the case of `CCCCCc1ccc(S(=O)(=O)Nc2cc(-c3csc(N)n3)ccc2OC)cc1`, the growth is reported as 110% (inactive). For `CCCCc1nc2c(N)nc3ccccc3c2n1Cc1ccc(OC)cc1`, the growth was 82.4% (inactive). In the case of `C#C[C@]1(O)CC[C@H]2[C@@H]3CC=C4c5sc(Nc6ncccc6C)nc5CC[C@]4(C)[C@H]3CC[C@@]21C`, the growth is reported as 26% (inactive). In the case of `NC(=S)n1c(=O)n(-c2cccc(C(F)(F)F)c2)c(=O)c2cc(-c3ccc(F)cc3F)ccc21`, the growth is reported as 9.62% (active). In the case of `C=C(C)[C@@H]1CC[C@]2(C(=O)NC3CCCCC3)CC[C@]3(C)[C@H](CC[C@@H]4[C@@]5(C)CC[C@H](N)C(C)(C)[C@@H]5CC[C@]43C)[C@@H]12`, the growth is reported as 115% (inactive). With `Cn1cc(-c2nnc(N)nc2-c2c[nH]c3ccc(F)cc23)c2cc(Br)ccc21` the growth was 68.3% (inactive). In the case of `O=C(O)c1ccc(-n2c(=O)n(-c3cccc(C(F)(F)F)c3)c(=O)c3cc(-c4ccc(F)cc4F)ccc32)cc1`, the growth is reported as 24.8% (inactive). In the case of `C=C(C)[C@@H]1CC[C@]2(COP(=O)(OCC)OCC)CC[C@]3(C)[C@H](CC[C@@H]4[C@@]5(C)CC[C@H](OP(=O)(OCC)OCC)C(C)(C)[C@@H]5CC[C@]43C)[C@@H]12`, the growth is reported as 84.3% (inactive). With `Cc1cc(C)cc(NC2=C(Cl)C(=O)c3nc(C)ccc3C2=O)c1` the growth was 92.7% (inactive). With `CCCCCCOC(=O)c1cc(-c2ccc(F)cc2)nc2ccccc12` the growth was 102% (inactive). For `CCN(CC)CCOc1ccc(C(=C(C)Cc2ccc(OC)cc2)c2ccc(OCCN(CC)CC)cc2)cc1`, the growth was 77.4% (inactive). For `COc1cc(/C=C2/C(=O)Nc3ccc(Cl)cc32)ccc1OCc1ccc(Cl)cc1`, the growth was 96.7% (inactive).
